TEAD-YAP inh – TEAD-YAP interaction inhibition; inhibition, % at 9.12 µM; 640,000 tested, 1.4% active; HEK-TIYL cells, TEAD-Gal4/YAP UAS-luciferase luminescence; in the data active means inhibition above about 32%;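 further: 0% = median of test compound wells and 100% = reference inhibitor wells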
MITF primary – inhibitors of human MITF. O75030. AlphaScreen MITF homodimerization, bead proximity signal. inhibition, % at 2.6 µM. 650,000 tested, 0.91% active. AID 1259374; in the data active means inhibition above about 50%;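 further: 0% = vehicle wells with protein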
GPR151 ag – human GPR151 activation; PathHunter beta-arrestin GPR151 cells, luminescence; Q8TDV0; activation, % at 11.2 µM; 650,000 tested, 1% active; in the data active means activation above about 4.9%;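 further: 0% = median of compound wells and 100% = cells with positive control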
Target sequence (Q8TDV0 whole entry, looked up): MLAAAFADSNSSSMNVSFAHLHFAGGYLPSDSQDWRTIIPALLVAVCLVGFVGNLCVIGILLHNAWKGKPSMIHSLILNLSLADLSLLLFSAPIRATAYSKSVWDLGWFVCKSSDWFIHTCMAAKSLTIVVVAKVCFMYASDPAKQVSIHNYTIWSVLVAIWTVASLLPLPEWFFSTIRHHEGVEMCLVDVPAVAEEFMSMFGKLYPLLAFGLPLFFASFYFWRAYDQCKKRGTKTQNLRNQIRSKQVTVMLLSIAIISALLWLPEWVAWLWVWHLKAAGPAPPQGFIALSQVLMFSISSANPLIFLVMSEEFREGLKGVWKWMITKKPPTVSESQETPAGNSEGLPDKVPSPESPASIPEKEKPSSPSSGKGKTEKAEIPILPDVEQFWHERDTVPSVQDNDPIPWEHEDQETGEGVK
FBW7 act – human FBW7 E3 ligase activation, primary screen. 650,000 tested, 0.13% active. normalized activity (activation), % at 26.1 µM. AlphaScreen FBW7–phospho-cyclin E peptide binding, activator screen. Q969H0; in the data active means normalized activity above about 1.9%;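 further: purified mutant Fbw7 with reduced substrate affinity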
Starred values were filed as active, the others as inactive. Compounds with a hit are over-represented: about 3.4% of the library has one in this group of screens.

SMILES | TEAD-YAP inh | MITF primary | GPR151 ag | FBW7 act
OCCNc1nc(Nc2ccncn2)nc2nc[nH]c12 | -11 | 3 | -1 | 0
O=C(O)c1ccc(/C=C2/NC(=O)N(c3ccc(Cl)cc3)C2=O)cc1 | -7 | -20 | 1 | 0
CCCCc1ccc(-c2nc(C=Nc3ccc(Cl)cc3)c(O)o2)cc1 | 1 | 3 | 1 | 0
O=c1c(Cl)c(Cl)cnn1C12CC3CC(CC(C3)C1)C2 | 78* | 4 | 0 | 0
COCCNC(=O)CC1C(=O)NCCN1CC(c1ccccc1)c1ccccc1 (stereo unspecified) | 6 | 12 | 0 | 0
OCc1ccc(-c2ncn(-c3ccc(Nc4nccc(-c5cc(F)cc(N6CCOCC6)c5)n4)cc3)n2)nc1 | 83* | -1 | 0 | 0
COc1cc(=O)n2c(c1C(=O)N(C)Cc1nccs1)CCN(CC1CCCCC1)CC2 | 3 | -15 | 0 | 0
CCN(CC)S(=O)(=O)c1ccc(Cl)c(C(=O)Nc2sc3c(c2C#N)CCC3)c1 | 34* | 1 | 0 | 1
Cc1ccc(NC(=O)/C(=C\c2ccc([N+](=O)[O-])o2)NC(=O)c2ccc(Cl)cc2)cc1 | 0 | 15 | 0 | 0
CCC(C)NC(=O)c1c(C)nc2ccccn12 (stereo unspecified) | 11 | 15 | -1 | 2.1*
CCN(CC)c1ccc(N)c(C)c1 | 12 | 80* | -1 | 0
O=C(OCc1ccco1)C1c2ccccc2Oc2ccccc21 | 12 | 0 | -1 | 0
NC(=O)CSc1nnc(Cc2cccs2)n1-c1ccccc1 | 10 | -1 | 1 | 0
c1ccc(OCCNCCN2CCOCC2)cc1 | -5 | 9 | 0 | 0
O=C(CCC1=NS(=O)(=O)c2ccccc2N1)NCCc1ccccc1 | -5 | 0 | 0 | 0
O=C(Nc1ccc(F)cc1)c1ccc(F)c([N+](=O)[O-])c1 | 59* | 4 | -2 | 0
COc1ccc(Br)cc1/C=N/N=C(N)N | 42* | 3 | -2 | 0
Cc1ccc2cc3c(N)c(C(=O)Nc4ccc5c(c4)OCCO5)sc3nc2c1 | 71* | 9 | -1 | 0
CC(C)S(=O)(=O)C1=NSC2=NC(=O)/C(=C\c3ccc([N+](=O)[O-])o3)C(=N)N21 | 5 | 53* | -2 | 0
CCNc1nccc(NCc2cccc(C(F)(F)F)c2)n1 | 37* | -3 | 1 | 0
Oc1c(C(c2ccccn2)N2CCN(c3ccc(F)cc3)CC2)cc(Cl)c2cccnc12 (stereo unspecified) | -2 | 26 | 0 | 0
Fc1ccc2c(c1)nc(NCc1ccncc1)c1nccn12 | 49* | 1 | -1 | 0
COC(=O)c1sc2nc(N)c(C#N)c(-c3ccc(Cl)cc3)c2c1N | 3 | 5 | 0 | 0
CC(C)(C)C(=O)COC(=O)c1ccc(S(C)(=O)=O)c([N+](=O)[O-])c1 | 2 | 4 | 1 | 0
O=S(=O)(/N=C/c1c[nH]c2ccccc12)c1ccccc1 | 11 | 13 | 1 | 0
SMILES | TEAD-YAP inh | MITF primary | GPR151 ag | FBW7 act
COc1ccc(/C(O)=C2/C(=O)C(=O)N(Cc3ccco3)C2c2cccc(O)c2)cc1 (stereo unspecified) | 5 | 4 | 0 | 0
CCOC(=O)NC1(N(CC)CC)Oc2cc(Cl)c(Cl)cc2O1 | -7 | -3 | 2 | 0
CN(c1ccc(OCC(=O)OCC(=O)c2ccccc2)cc1)S(=O)(=O)c1cccs1 | -9 | 14 | 0 | 0
COCCCNC(=O)/C(C#N)=C/c1cc(C)n(-c2ccccc2)c1C | 40* | 10 | 1 | 0
CCOc1ccccc1OCC(=O)N/N=C(/C)c1ccc(Cl)cc1 | 69* | 9 | 0 | 0
COc1ccc(C2Oc3c(OC)cccc3C3CC(c4ccc(C)o4)=NN32)cc1 (stereo unspecified) | 40* | 11 | 1 | 0
Cc1ccc(S(=O)(=O)NCc2ccccc2Cl)cc1C(N)=O | 9 | 2 | -2 | 0
C=CCc1cccc(Cl)c1OCCCN1CCN(C)CC1 | 2 | 19 | -1 | 0
COC(=O)c1c(N2C(N)=C(C#N)C(c3ccccc3)C3=C2CCCC3=O)sc2c1CCCC2 (stereo unspecified) | 54* | -4 | 0 | 0
O=C(N/N=C/C1CC2CCC1C2)c1ccc([N+](=O)[O-])cc1 (stereo unspecified) | 10 | 14 | -1 | 0
Cc1c(C#N)c2nc3c(c(-c4ccccc4)c2n1-c1ccccc1)C(=O)CC(C)(C)C3 | 6 | 9 | 0 | 0
CCCCOC(=O)c1ccccc1C(=O)c1ccc2nc(NC(=O)OC)[nH]c2c1 | 39* | 3 | 0 | 0
CCCCc1ccc(Nc2nc(N3CCOCC3)c3[nH]cnc3n2)cc1 | -24 | 9 | 1 | 0
N#Cc1ccsc1NC(=O)c1ccc2c(c1)CCCC2 | 43* | 3 | -6 | 0
COc1ccc(C2(C(=O)NC(C)c3nc(-c4cccnc4)n[nH]3)CC2)cc1 (stereo unspecified) | 51* | 9 | 0 | 0
C=CCn1c(=NC(=O)c2ccccc2[N+](=O)[O-])sc2cc(NC(C)=O)ccc21 | 49* | 4 | 0 | 0
OCc1ccc(-c2cnn3c(NCCc4cccnc4)ccnc23)cc1 | -5 | 12 | 0 | 1
Cc1ncc(CO)c(/C=N/NC(=O)c2ccc(C(C)(C)C)cc2)c1O | 83* | 15 | 0 | 0
C=CCNC(=O)c1ccc(S(=O)(=O)c2ccc(F)cc2)c([N+](=O)[O-])c1 | 34* | 13 | 1 | 0
Cc1ccc(C(=O)Cn2c(C(=O)O)cc3ccccc32)cc1 | 4 | -2 | 1 | 0
Cc1cccc2cc3c(nc12)OCC(=O)N(Cc1ccccc1)C3 | 58* | 14 | 0 | 26*
O=C(O)CC1NC2(C(=O)Nc3ccccc32)C2C(=O)N(Cc3ccccc3)C(=O)C12 (stereo unspecified) | -1 | 4 | 1 | 0
Cc1ccc(C(=O)Nc2ccc(C(=O)N3CCCCC3)cc2)cc1 | -18 | 12 | -2 | 3.4*
COc1ccc2oc(=O)c(-c3csc(Nc4ccccc4OC)n3)cc2c1 | 48* | -5 | 1 | 0
O=C(Nc1ccc(-c2nc3ccccc3o2)cc1)c1cc([N+](=O)[O-])ccc1Cl | 9 | 11 | 0 | 0
SMILES | TEAD-YAP inh | MITF primary | GPR151 ag | FBW7 act
CC(C)NC(=O)CSc1nc(-c2ccco2)cc(C(F)(F)F)n1 | 3 | -9 | 0 | 0
COc1ccccc1C(=O)Nc1cc(-c2nc3cc(C(C)C)ccc3o2)ccc1Cl | 35* | 0 | 0 | 0
S=C(Nc1ccccc1)c1nc2ccccc2[nH]1 | -37 | 21 | 2 | -1
CCN(C(C)=O)C1=C(N2CCCC2)C(=O)c2ccccc2C1=O | 84* | 11 | -2 | 0
O=C(NCCc1ccc(O)cc1)c1csc(Nc2ccc(-n3ccnc3)cc2)n1 | 31 | 25 | -2 | 0
CC(C)C1=CC23CCC4C(C)(C(=O)O)CCCC4(C)C2CC1C1C(=O)N(CCO)C(=O)C13 (stereo unspecified) | -3 | -9 | 3 | 0
CCn1c(=O)n(CC(=O)Nc2ccccc2OC)c(=O)c2ccccc21 | 14 | 9 | -1 | 0
c1ccc2c(c1)nc(NCCCN1CCOCC1)c1nnnn12 | -8 | 7 | -2 | 0
Cn1c(=O)c(C(=O)Nc2cccc(Br)c2)c(O)c2ccccc21 | 5 | 16 | 0 | 1

Screening data (PubChem)
